Consider 13 molecules from PubChem BioAssay.

The structures appear in SMILES notation. Calls of active or inactive are those of the source.

Experiment [1] in a line: optical density shifts of acrAB sulA E. coli – strain DRC41, OD650, 48 h, E. coli filamentation inducer project, primary screen (AID 1152).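 Note: E. coli MC1000 strain DRC41 lacking acrAB efflux pump and sulA.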 As to conditions: higher = more signal, called active from +8 up or from −8 down.
Experiment [2] is described as follows: probe aLefty1 binding on compound microarray – biochemical, small-molecule microarray, 635/667 nm fluorescence, primary screen (AID 1153).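 Note: score merges spot fluorescence with signal-to-noise ratio from the scanned slide images.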 Particulars: higher = more signal.
A short description of experiment [3]: plasmodial surface anion channel blockers, osmotic lysis – cell-based, P. falciparum Indochina, OD700, 1 h, primary screen (AID 1154). Particulars: P. falciparum Indochina infected RBC osmotic lysis, higher = more signal, called active from +8 up or from −8 down.
Experiment [4] in a line: plasmodial surface anion channel blockers, osmotic lysis – cell-based, P. falciparum Indochina, OD700, 2 h, primary screen (AID 1155).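 Note: lysis reports solute entry through the parasite surface anion channel PSAC.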 Particulars: P. falciparum Indochina infected erythrocytes, higher = more signal, called active from +8 up or from −8 down.
Experiment [5] is described as follows: changes in parasitized red cell lysis, either direction – P. falciparum Indochina, OD700, 3 h, PSAC antagonist project, primary screen (AID 1156). Particulars: P. falciparum-infected erythrocytes, osmotic lysis, higher = more signal, called active from +8 up or from −8 down.
A short description of experiment [6]: plasmodial surface anion channel blockers, osmotic lysis – cell-based, P. falciparum Indochina, OD700, 18 h, primary screen (AID 1157). As to conditions: P. falciparum Indochina infected erythrocytes, osmotic lysis OD700, 18 h; higher = more signal, called active from +8 up or from −8 down.
Experiment [7] is described as follows: S6 kinase pathway phospho-S6 level changes – cell-based, A549, cytoblot, luminescence, serum-stimulated, primary screen (AID 1158).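 Note: serum-stimulated A549 lung adenocarcinoma cells; signal is phosphorylated S6 detected by cytoblot immunostaining with HRP secondary.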 As to conditions: 5 h, higher = more signal.
For experiment [8], the target named is NADPH oxidase 2 (Homo sapiens) (UniProt P04839). Kind of experiment: compounds shifting NOX2 Amplex Red fluorescence – cell-based, HEK293-NOX2, PMA-stimulated, NOX inhibitor project, primary screen (AID 1159). Note: test concentration not given here. Particulars: 45 min, higher = more signal, called active from +8 up or from −8 down.
The target in experiment [9] is NADPH oxidase 4 (Homo sapiens) (UniProt Q9NPH5). The experiment in a line: compounds shifting NOX4 Amplex Red fluorescence – cell-based, HEK293-NOX4, tetracycline-induced, NOX inhibitor project, primary screen (AID 1160). As to conditions: HEK293-NOX4, Amplex Red H2O2 fluorescence, 45 min; higher = more signal, called active from +8 up or from −8 down.
Experiment [10] addresses NADPH oxidase 5 (Homo sapiens) (UniProt Q96PH1). Kind of experiment: compounds shifting NOX5 Amplex Red fluorescence – cell-based, HEK293-NOX5, NOX inhibitor project, primary screen (AID 1161). Particulars: HEK293-NOX5, ionomycin, 45 min, higher = more signal.

Sequence of NADPH oxidase 5 (Homo sapiens) (Q96PH1 whole entry, looked up): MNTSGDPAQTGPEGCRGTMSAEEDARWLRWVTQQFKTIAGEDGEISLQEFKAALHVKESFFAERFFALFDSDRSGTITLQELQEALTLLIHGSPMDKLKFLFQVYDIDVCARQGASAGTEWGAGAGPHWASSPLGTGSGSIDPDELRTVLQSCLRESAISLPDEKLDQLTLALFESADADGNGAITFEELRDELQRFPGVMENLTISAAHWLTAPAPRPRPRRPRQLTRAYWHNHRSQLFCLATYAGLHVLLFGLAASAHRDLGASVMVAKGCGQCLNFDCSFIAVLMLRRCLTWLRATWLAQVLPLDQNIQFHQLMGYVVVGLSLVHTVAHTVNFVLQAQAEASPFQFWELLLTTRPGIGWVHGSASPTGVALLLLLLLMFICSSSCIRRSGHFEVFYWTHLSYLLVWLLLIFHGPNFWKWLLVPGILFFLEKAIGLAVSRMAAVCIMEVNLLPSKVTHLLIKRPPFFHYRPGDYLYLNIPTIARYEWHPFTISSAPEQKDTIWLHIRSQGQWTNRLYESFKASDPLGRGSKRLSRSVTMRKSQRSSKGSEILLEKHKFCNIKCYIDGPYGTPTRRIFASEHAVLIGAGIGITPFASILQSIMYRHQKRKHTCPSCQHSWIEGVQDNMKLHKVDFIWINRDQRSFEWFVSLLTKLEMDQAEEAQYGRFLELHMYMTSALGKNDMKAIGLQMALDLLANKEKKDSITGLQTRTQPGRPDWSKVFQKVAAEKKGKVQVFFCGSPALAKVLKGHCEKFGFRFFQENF
Sequence of NADPH oxidase 4 (Homo sapiens) (Q9NPH5 whole entry, looked up): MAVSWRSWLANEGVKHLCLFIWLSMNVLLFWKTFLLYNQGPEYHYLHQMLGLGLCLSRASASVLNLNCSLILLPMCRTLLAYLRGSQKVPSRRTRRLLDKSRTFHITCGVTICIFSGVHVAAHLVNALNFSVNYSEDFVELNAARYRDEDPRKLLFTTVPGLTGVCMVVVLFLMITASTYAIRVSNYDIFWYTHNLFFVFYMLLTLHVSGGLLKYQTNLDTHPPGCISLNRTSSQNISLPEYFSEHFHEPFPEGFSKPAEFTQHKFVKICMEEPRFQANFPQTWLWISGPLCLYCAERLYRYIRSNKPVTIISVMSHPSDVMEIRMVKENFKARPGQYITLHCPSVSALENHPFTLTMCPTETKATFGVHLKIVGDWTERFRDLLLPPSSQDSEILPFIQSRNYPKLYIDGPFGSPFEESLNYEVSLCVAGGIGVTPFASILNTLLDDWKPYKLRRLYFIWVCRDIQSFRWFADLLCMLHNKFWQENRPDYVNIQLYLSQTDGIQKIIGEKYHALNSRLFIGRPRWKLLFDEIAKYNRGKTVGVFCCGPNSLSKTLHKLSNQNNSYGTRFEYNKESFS
Sequence of NADPH oxidase 2 (Homo sapiens) (P04839 whole entry, looked up): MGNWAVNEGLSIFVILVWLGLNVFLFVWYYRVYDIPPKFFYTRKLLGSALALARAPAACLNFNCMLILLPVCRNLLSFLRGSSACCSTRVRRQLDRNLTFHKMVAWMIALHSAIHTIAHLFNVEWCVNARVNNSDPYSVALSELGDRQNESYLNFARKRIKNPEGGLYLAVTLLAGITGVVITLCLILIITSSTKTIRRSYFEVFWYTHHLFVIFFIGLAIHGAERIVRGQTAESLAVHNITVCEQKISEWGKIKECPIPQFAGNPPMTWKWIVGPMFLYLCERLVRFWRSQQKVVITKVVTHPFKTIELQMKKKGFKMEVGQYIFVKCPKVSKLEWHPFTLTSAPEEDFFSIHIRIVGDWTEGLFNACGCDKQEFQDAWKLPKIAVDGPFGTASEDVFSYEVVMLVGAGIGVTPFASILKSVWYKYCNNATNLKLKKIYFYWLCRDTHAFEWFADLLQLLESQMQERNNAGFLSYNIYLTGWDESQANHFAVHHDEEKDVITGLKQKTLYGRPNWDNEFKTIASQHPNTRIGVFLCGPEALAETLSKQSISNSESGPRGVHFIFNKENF

Regarding `COC(=O)[C@@]1(Cc2ccc(F)cc2)[C@H]2c3cc(C(=O)N(C)C)n(CCc4ccccn4)c3C[C@H]2CN1C(=O)c1ccccc1`, the z-score in experiment [1] was -0.815 (inactive); in [3], 1.81 (inactive); in [4], -0.0235 (inactive); in [5] it was 0.892 (inactive); in experiment [6], -1.66 (inactive); in experiment [7], 0.402. Further, the z-score in [8] was 0.831 (inactive); in experiment [9], 1.03 (inactive); in [10], 0.234. In [2], this molecule displayed a composite z-score of 1.01.

For `COCC(=C=CC[C@H](O)c1ccc(OCCO)cc1)C[C@H](O)c1cc(Cl)cc(Cl)c1O`, the z-score in experiment [1] was 1.37 (inactive); in experiment [3], 10.3 (active); in experiment [4], 2.44 (inactive); in [5], -2.64 (inactive); in [6], -0.162 (inactive); in experiment [7] it was 0.175. Further, the z-score in [8] was -2.99 (inactive); in experiment [9] it was -1.12 (inactive); in experiment [10], -3.26. This molecule gave a composite z-score in [2] of 0.155.

As to `CCCCCN1CC=CC23O[C@@H]4C=CCOC(=O)[C@@H]4[C@H]2C(=O)N(CCCO)[C@@H]3C1=O` (stereo not given in full), the z-score in experiment [1] is 3.22 (inactive); in experiment [3] it was -0.322 (inactive); in [4] it was -0.397 (inactive); in [5] it was 0.993 (inactive); in experiment [6], -0.501 (inactive); in [7] it was 0.724. The figures for the z-score in experiment [8], in experiment [9] and in experiment [10] were -0.169 (inactive), -0.724 (inactive) and -1.14, respectively. The same molecule had a composite z-score in [2] of -0.149.

On to `O=C1O[C@@H](c2ccccc2)[C@@H](c2ccccc2)N2[C@@H](c3ccccc3OCCO)[C@]3(C(=O)Nc4ccc(C#CC5(O)CCCCCC5)cc43)[C@@H](C(=O)Nc3nc4ccccc4s3)[C@H]12`, for which the z-score in [1] is -0.478 (inactive); in experiment [3], 3.1 (inactive); in experiment [4] it was 3.75 (inactive); in [5] it was 1.96 (inactive); in experiment [6], 1.56 (inactive); in experiment [7], 0.361. Besides, the z-score in [8] was 1.42 (inactive); in [9] it was 0.501 (inactive); in [10] it was 1.28. The molecule further registered a composite z-score in experiment [2] of -0.12.

Consider `CC(C)CNC(=O)[C@@]1(c2ccc([N+](=O)[O-])cc2)CC(=O)N(CC23CC4CC(CC(C4)C2)C3)[C@@H]1c1ccc(CO)cc1`, for which the z-score in experiment [1] is 2.76 (inactive); in experiment [3] it was 2.75 (inactive); in [4] it was -0.14 (inactive); in experiment [5], 0.856 (inactive); in experiment [6] it was -0.36 (inactive); in experiment [7], 0.802. Besides, the z-score in [8] is -0.129 (inactive); in [9], -1.06 (inactive); in experiment [10] it was 0.965. This molecule also gave a composite z-score in experiment [2] of 0.227.

With `CC(C)C[C@@H]1NC(=O)[C@@H]2C[C@H](C(=O)NCCCCCC[N+](C)(C)C)[C@H](c3ccc(O)cc3)N2C1=O`, the z-score in experiment [1] was 0.55 (inactive); in experiment [3], 3.47 (inactive); in experiment [4], 0.637 (inactive); in [5], -1.96 (inactive); in experiment [6], 0.227 (inactive); in experiment [7] it was -0.274. Moreover, the z-score in experiment [8] was 0.994 (inactive); in experiment [9] it was 0.763 (inactive); in [10], 0.75. This molecule had a composite z-score in [2] of 0.127.

For the molecule `COCCOC(=O)N1C(=O)[C@@]2(c3cc(C#CCNC(N)=O)ccc31)[C@H](C(=O)N1CCc3cc(OC)c(OC)cc3C1)[C@H]1C(=O)O[C@H](c3ccccc3)[C@H](c3ccccc3)N1[C@@H]2c1ccc(OCCO)cc1`, the z-score is 1.3 (inactive) in experiment [1]; 3.93 (inactive) in experiment [3]; 1.37 (inactive) in [4]; 0.695 (inactive) in experiment [5]; 0.778 (inactive) in experiment [6]; 0.412 in [7]. Moreover, the values for the z-score in experiment [8], in [9] and in experiment [10] were 0.825 (inactive), 0.869 (inactive) and -0.0832, respectively. This molecule returned a composite z-score in experiment [2] of -0.361.

For the molecule `COCCOC(=O)N1C(=O)[C@@]2(c3cc(C#CCCO)ccc31)[C@H](C(=O)NC[C@H](O)c1ccccc1)[C@H]1C(=O)O[C@H](c3ccccc3)[C@H](c3ccccc3)N1[C@@H]2c1ccc(O)cc1`, the z-score was 1.53 (inactive) in experiment [1]; 1.35 (inactive) in [3]; 0.706 (inactive) in experiment [4]; -0.365 (inactive) in experiment [5]; 0.435 (inactive) in [6]; 0.391 in [7]. Also, the z-score in experiment [8] was 0.745 (inactive); in experiment [9], 0.698 (inactive); in [10] it was 1.21. This molecule also gave a composite z-score in experiment [2] of 0.0509.

For the molecule `CN1C(=O)C2C=CC(C(O)c3ccccn3)N(Nc3ccccc3)C2C1=O` (stereo not given), the z-score in experiment [1] was -0.434 (inactive); in [3], 0.844 (inactive); in experiment [4], 1.09 (inactive); in experiment [5], -0.197 (inactive); in experiment [6], 1.12 (inactive); in [7], -0.669. Also, the z-score is -1.35 (inactive) in experiment [8], -4.52 (inactive) in experiment [9] and -2.9 in experiment [10]. This molecule registered a composite z-score in experiment [2] of -0.093.

Turning to `COC(=O)[C@@]1(Cc2ccccc2N=[N+]=[N-])COC(c2ccc(OCCCO)cc2)=N1`, the z-score in experiment [1] was -1.01 (inactive); in [3], 24.3 (active); in experiment [4], 8.54 (active); in [5], 3.35 (inactive); in experiment [6], 1.03 (inactive); in experiment [7], -0.317. The z-score was -1.38 (inactive) in [8], -0.156 (inactive) in experiment [9] and -1.63 in experiment [10]. The composite z-score in experiment [2] was found to be 0.933.

Regarding `CCCN1C(=O)[C@@]2(CCC(=O)OC(C)(C)C)N=C(c3ccc(OCCCO)cc3)O[C@H]2c2ccccc21`, the z-score is 0.42 (inactive) in experiment [1]; 35.9 (active) in experiment [3]; 37.4 (active) in [4]; 3.51 (inactive) in experiment [5]; 9.08 (active) in [6]; 0.237 in experiment [7]. Further, the z-score in [8] is -2.74 (inactive); in experiment [9] it was -0.665 (inactive); in experiment [10], -1.96. Further, the composite z-score in [2] is -0.358.

With `O=C1O[C@H](c2ccccc2)[C@H](c2ccccc2)N2[C@H]1[C@@H](C(=O)O)[C@]1(C(=O)Nc3ccc(C#CC4=CCCCC4)cc31)[C@H]2c1ccc(OCCO)cc1`, the z-score is -0.915 (inactive) in experiment [1]; 0.381 (inactive) in experiment [3]; -0.97 (inactive) in [4]; -9.89 (active) in experiment [5]; -0.969 (inactive) in experiment [6]; 0.333 in experiment [7]. In addition, the z-score was 1.19 (inactive) in experiment [8], -0.768 (inactive) in experiment [9] and 1.37 in [10]. In experiment [2], this molecule yielded a composite z-score of 0.167.

Take `CCC[C@@H]1C=C(C(=O)O)[C@H](c2ccc(C)cc2)N1S(=O)(=O)c1ccc(C)cc1`: the z-score in experiment [1] was -0.75 (inactive); in experiment [3], 0.0822 (inactive); in experiment [4] it was 0.932 (inactive); in experiment [5], -0.246 (inactive); in experiment [6], 1.03 (inactive); in experiment [7], -0.476. The z-score is 0.769 (inactive) in experiment [8], -0.741 (inactive) in experiment [9] and 0.101 in experiment [10]. This molecule returned a composite z-score in [2] of 0.114.
